Activity calls are given as the source filed them. How the source made its calls: active means hit-call score of the fitted dose curve at least 0.9, where 1 is the maximum; inactive means score below 0.9.
Legend:
[1] = APR_HepG2_CellCycleArrest_24hr: Apredica 24-hour HepG2 Assay for Cell Cycle Arrest (AID 2282905); conditions: imaging, actives raise or lower the signal;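 further: cell cycle arrest scored as ratio of 2N to 4N nuclear DNA content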
In short: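 HepG2 cells were exposed to compounds at 0.39–200 uM (ten concentrations, duplicate) in 0.5% v/v DMSO for 24 hr. After formaldehyde fixation and Triton permeabilization, Hoechst 33342-stained nuclei were imaged at 20x; DNA content was quantified, with bidirectional fitting against DMSO.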

[2] = APR_HepG2_NuclearSize_24hr: Apredica 24-hour HepG2 Assay for Nuclear Size (AID 2282907); conditions: high-content imaging, actives raise or lower the signal
In short: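 HepG2 human liver cells were exposed for 24 hr to compounds at 0.39–200 uM (ten concentrations, duplicate) in 0.5% v/v DMSO. They were then formaldehyde-fixed, Triton-permeabilized and Hoechst 33342-stained, and nuclear diameter was imaged at 20x. Bidirectional fits were made against DMSO.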

[3] = APR_HepG2_CellLoss_24hr: Apredica 24-hour HepG2 Assay for Cell Loss (AID 2282908); conditions: high-content imaging;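 on AC50: fit in both directions so a hit may be cell loss or gain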
In short: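 Compounds were tested at 0.39–200 uM in duplicate with 0.5% v/v DMSO final. Cells were then fixed in 3.7% formaldehyde, Hoechst 33342 nuclei were imaged at 20x by HCS, and cell number was fitted bidirectionally against DMSO.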

[4] = APR_HepG2_MicrotubuleCSK_24hr: Apredica 24-hour HepG2 Assay for Microtubule CSK Stabilty (AID 2282909); conditions: HepG2 microtubule cytoskeleton imaging, actives raise or lower the signal
In short: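 HepG2 cells exposed 24 h to compounds at 0.39–200 uM (duplicate, 0.5% v/v DMSO final), then fixed, permeabilized and immunostained for alpha-tubulin with Hoechst 33342. Cytoskeleton imaged at 20x; bidirectional fit versus DMSO baseline.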

[5] = APR_HepG2_MitoticArrest_24hr: Apredica 24-hour HepG2 Assay for Mitotic Arrest (AID 2282910); conditions: high-content imaging, actives raise or lower the signal
In short: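 HepG2 human liver cells were exposed to compounds at 0.39–200 uM (10 concentrations, duplicate) in 0.5% v/v DMSO for 24 hr, then fixed and immunostained for phospho-histone H3 with Hoechst 33342. Mitotic arrest came from HCS fluorescent imaging, fitted bidirectionally against DMSO.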

[6] = APR_HepG2_MitoMembPot_24hr: Apredica 24-hour HepG2 Assay for Mitochondrial Membrane Potential (AID 2282911); conditions: imaging, actives raise or lower the signal
In short: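 Cells are dosed for 24 hr across 0.39 to 200 uM with solvent held at 0.5% DMSO. They are then stained with 250 nM MitoTracker Red CMXRos for 30 min, fixed in 3.7% formaldehyde and imaged.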

[7] = APR_HepG2_MitoMass_24hr: Apredica 24-hour HepG2 Assay for Mitochondrial Mass (AID 2282912); conditions: high-content imaging, actives raise or lower the signal
In short: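 Human HepG2 liver cells were exposed for 24 hr to compounds at 0.39–200 uM (duplicates, 0.5% v/v DMSO final). They were stained live with 250 nM MitoTracker Red CMXRos for 30 min, fixed in 3.7% formaldehyde, and imaged by HCS fluorescence; signals were fitted bidirectionally against DMSO.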

[8] = APR_HepG2_p53Act_24hr: Apredica 24-hour HepG2 Assay for p53 Activation (AID 2282913); conditions: high-content imaging, actives raise or lower the signal;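 further: p53 protein immunofluorescence averaged per cell in HepG2 with Hoechst nuclei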
In short: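 Human HepG2 liver cells; 24 hr cpd treatment, 0.39–200 uM, 0.5% DMSO final. Fixed in 3.7% formaldehyde, permeabilized with 0.5% Triton X-100, stained with anti-p53/Cy5 plus Hoechst 33342. Six images per well at 20x; gain or loss vs DMSO.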

[9] = APR_HepG2_CellCycleArrest_72hr: Apredica 72-hour HepG2 Assay for Cell Cycle Arrest (AID 2282914); conditions: high-content imaging, actives raise or lower the signal
In short: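 Read-out is Hoechst-stained nuclear DNA content measured by automated fluorescence imaging (20x, six images per well), fitted in both directions relative to DMSO. Human HepG2 liver cells received 0.39–200 uM compound for 72 hr at 0.5% v/v DMSO.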

[10] = APR_HepG2_CellLoss_72hr: Apredica 72-hour HepG2 Assay for Cell Loss (AID 2282915); conditions: high-content imaging
In short: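 HepG2 cells were exposed for 72 hr to compounds at 0.39–200 uM (ten concentrations, duplicate) in 0.5% v/v final DMSO. Nuclei were stained with Hoechst 33342 after 3.7% formaldehyde fixation, imaged at 20x, and counted; fits bidirectional versus DMSO.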

[11] = APR_HepG2_P-H2AX_72hr: Apredica 72-hour HepG2 Assay for H2AX Phosphorylation (AID 2282916); conditions: imaging, actives raise or lower the signal;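 further: phospho-histone H2A.x immunostain intensity per cell marking DNA damage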
In short: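 HepG2 human liver cells were exposed for 72 hr to compounds at 0.39–200 uM (10 concentrations, duplicate per plate) in 0.5% v/v DMSO. Fixed, permeabilized cells were immunolabeled for phospho-histone H2A.x with Hoechst 33342 and imaged by HCS fluorescence; bidirectional fit versus DMSO.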

[12] = APR_HepG2_MitoMembPot_72hr: Apredica 72-hour HepG2 Assay for Mitochondrial Membrane Potential (AID 2282917); conditions: imaging, actives raise or lower the signal
In short: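 HepG2 cells exposed 72 h to compounds at 0.39–200 uM (0.5% v/v DMSO, duplicates); MitoTracker Red CMXRos 250 nM loaded 30 min before 3.7% formaldehyde fixation, imaged by HCS fluorescence. Bidirectional fit versus DMSO.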

[13] = APR_HepG2_MitoticArrest_72hr: Apredica 72-hour HepG2 Assay for Mitotic Arrest (AID 2282918); conditions: high-content imaging, actives raise or lower the signal
In short: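 Read-out is phospho-histone H3 immunofluorescence with Hoechst nuclear segmentation, imaged at 20x. Human HepG2 liver cells received ten concentrations (0.39–200 uM, final DMSO 0.5% v/v) for 72 hr before fixation. Gain or loss of signal was fitted relative to DMSO.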

[14] = APR_HepG2_MicrotubuleCSK_72hr: Apredica 72-hour HepG2 Assay for Microtubule CSK Stabilty (AID 2282919); conditions: HepG2 microtubule cytoskeleton, high-content imaging, actives raise or lower the signal
In short: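 HepG2 human liver cells were dosed for 72 h at ten concentrations from 0.39 to 200 uM in duplicate (0.5% v/v DMSO final). Fixed, permeabilized cells were immunostained for alpha-tubulin (Cy5) with a Hoechst counterstain and imaged at 20x.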

[15] = APR_HepG2_P-H2AX_24hr: Apredica 24-hour HepG2 Assay for H2AX Phosphorylation (AID 2282920); conditions: high-content imaging, actives raise or lower the signal
In short: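 HepG2, 24 hr, cpd 0.39–200 uM (10 conc, duplicate), DMSO 0.5% v/v final. Fix 3.7% formaldehyde, Triton X-100 permeabilize, anti-phospho-H2A.x 1:200 + Hoechst 2 ug/mL. Imaged, bidirectional fit vs DMSO.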

[16] = APR_HepG2_StressKinase_72hr: Apredica 72-hour HepG2 Assay for Stress Kinase (AID 2282921); conditions: HepG2 stress kinase (phospho-c-Jun) imaging, actives raise or lower the signal
In short: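 Cells were exposed for 72 h to ten concentrations (0.39–200 uM, duplicate) at 0.5% v/v DMSO final, then fixed with 3.7% formaldehyde, permeabilized and immunostained for phospho-c-Jun (Cy3 secondary) with Hoechst nuclear counterstain.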

[17] = APR_HepG2_StressKinase_24hr: Apredica 24-hour HepG2 Assay for Stress Kinase (AID 2282922); conditions: HepG2 stress kinase (phospho-c-Jun) imaging, actives raise or lower the signal
In short: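 HepG2 cells exposed 24 hr to compound at 0.39–200 uM (10 concentrations, duplicate), 0.5% v/v DMSO final. Fixed in 3.7% formaldehyde, permeabilized with Triton X-100, immunolabeled for phospho-c-Jun with Hoechst 33342; HCS fluorescence imaging, bidirectional fit versus DMSO.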

[18] = APR_HepG2_p53Act_72hr: Apredica 72-hour HepG2 Assay for p53 Activation (AID 2282923); conditions: high-content imaging, actives raise or lower the signal;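 further: average cellular p53 protein immunofluorescence intensity in HepG2 cells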
In short: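 Cells were dosed for 72 hr with compounds at 0.39–200 uM in duplicate (final DMSO 0.5% v/v), then fixed in 3.7% formaldehyde, permeabilized with Triton X-100 and immunostained for p53 (Cy5) with Hoechst 33342 nuclear counterstain.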

[19] = APR_HepG2_MitoMass_72hr: Apredica 72-hour HepG2 Assay for Mitochondrial Mass (AID 2282924); conditions: high-content imaging, actives raise or lower the signal;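 further: MitoTracker Red CMXRos stain intensity per cell imaged as mitochondrial mass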
In short: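 HepG2 cells were exposed for 72 hr to compounds at 0.39–200 uM (ten concentrations, duplicate, 0.5% v/v DMSO final). Live cells were stained with 250 nM MitoTracker Red CMXRos for 30 min, then fixed in 3.7% formaldehyde and imaged by HCS fluorescence.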

[20] = APR_HepG2_NuclearSize_72hr: Apredica 72-hour HepG2 Assay for Nuclear Size (AID 2282925); conditions: high-content imaging, actives raise or lower the signal
In short: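 HepG2 cells were exposed to compounds at ten concentrations from 0.39 to 200 uM (duplicate, 0.5% DMSO final) for 72 hr. After fixation in 3.7% formaldehyde, nuclei were stained with Hoechst 33342 (2 ug/mL) and imaged at 20x.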

Measured: AC50

CC(C)(O)c1cnn2c(-c3ccc(F)c(-c4c(F)cccc4C#N)c3)cnc2n1
inactive: [1] | [2] | [8] | [9] | [16] | [18] | [20]
active: [3] 23.4 µM | [4] 89.9 µM | [5] 42.1 µM | [6] 33.1 µM | [7] 81.4 µM | [10] 23.9 µM | [11] 30.1 µM | [12] 83.9 µM | [13] 25.9 µM | [14] 78.8 µM | [15] 31.4 µM | [17] 51.5 µM | [19] 76.1 µM

CN(C)[C@@H]1C(=O)C(C(N)=O)=C(O)[C@@]2(O)C(=O)C3=C(O)c4c(O)cccc4[C@@](C)(O)[C@H]3C[C@@H]12
not listed: [15]
inactive: all other assays above

CN(C)c1ccccc1
not listed: [15]
inactive: all other assays above

ClC1=C(Cl)C2(Cl)C3C(Cl)C=CC3C1(Cl)C2(Cl)Cl (configuration not stated)
active: [1] 40.9 µM | [2] 101 µM | [3] 99.2 µM | [4] 68.7 µM | [5] 76.8 µM | [7] 55 µM | [8] 67.9 µM | [9] 26.7 µM | [10] 56 µM | [11] 65.9 µM | [13] 51.3 µM | [14] 88.5 µM | [16] 84.8 µM | [18] 63.7 µM | [19] 88.9 µM
inactive: [6] | [12] | [17] | [20]

c1ccc2c(c1)oc1ccccc12
active: [13] 0.0888 µM
inactive: all other assays above

[O-][Cl+]O
active: [3] 70.7 µM | [4] 73.3 µM | [5] 93.6 µM | [6] 62.5 µM | [10] 97.5 µM | [15] 66.5 µM | [17] 110 µM | [20] 157 µM
inactive: all other assays above
